The values that follow come from PubChem BioAssay.

Experiment [1] has as its target Albumin (Bos taurus) (UniProt P02769). Nature of the experiment: compounds binding labelled BSA control protein – biochemical, small-molecule microarray, Alexa647 label, 635/667 nm fluorescence, artefact control for SMM control protein annotation, profiling panel (AID 1118).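 Further: score merges 667 nm emission intensity and signal-to-noise per printed compound spot.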 To be noted: BSA-A647 binding, fluorescence 635 nm, higher = more signal.
The nature of experiment [2]: probe aXIP binding to arrayed compounds – biochemical, NeuroSMM set, 635/667 nm fluorescence, primary screen (AID 1119).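 Further: probe is the protein aXip251-270 applied at 1 µg/mL to compound-printed slides; binding of probe to printed compounds measured as 667 nm fluorescence plus signal to noise.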 The note with it: small-molecule microarray, higher = more signal, called active from +8 up or from −8 down.
Experiment [3] can be described thus: probe aNOTCH3 binding on compound microarray – biochemical, small-molecule microarray, 635/667 nm fluorescence, primary screen (AID 1120).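 Further: probe is a biotin-tagged antibody raised against NOTCH3 rather than NOTCH3 protein; score merges spot fluorescence near 667 nm with spot signal to noise.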 To be noted: higher = more signal.
The nature of experiment [4]: probe aNOTCH2 binding on compound microarray – biochemical, small-molecule microarray, 635/667 nm fluorescence, primary screen (AID 1121).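 Further: score merges feature fluorescence read at 667 nm with its signal to noise.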 To be noted: higher = more signal.
Experiment [5] deals with Carbonic anhydrase 2 (Homo sapiens) (UniProt P00918). Briefly: compounds binding carbonic anhydrase 2 – biochemical, small-molecule microarray, Alexa647-labelled CAII, profiling panel (AID 1122). To be noted: CAII-A647 binding fluorescence, higher = more signal.
A short description of experiment [6]: COS7 lysate on small-molecule microarray, probe aHis, 635 nm (AID 1123).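 Further: z-score combines 667nm fluorescence intensity with signal-to-noise per printed compound spot.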 To be noted: COS7 cell lysate, fluorescence, higher = more signal.
The nature of experiment [7]: probe aLAP1 signal on lysate-treated microarray – cell lysate, small-molecule microarray, COS7 lysate, primary screen (AID 1124).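 Further: lysate comes from COS7 cells expressing LAP1 and is applied at 0.3 µg/mL; score merges spot fluorescence near 667 nm with signal-to-noise over triplicate slides.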 The note with it: probe aLAP1, fluorescence, higher = more signal.
In experiment [8] the test system is Sam68 (KHDRBS1). Nature of the experiment: compounds binding KHDRBS1 protein – biochemical, small-molecule microarray, 635 nm fluorescence, primary screen (AID 1125).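 Further: score merges 667 nm channel intensity with signal to noise over triplicate slides.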 To be noted: higher = more signal.
Experiment [9] relates to Chordin-like protein 2 (CHRDL2). Briefly: compounds binding chordin-like 2 – biochemical, small-molecule microarray, 635 nm fluorescence, primary screen (AID 1126).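 Further: printed compound slides probed with Chrdl2 protein at 4 µg/mL for 1 h at 4 C; score merges 667 nm emission intensity with signal to noise over three replicate slides.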 The note with it: fluorescence 635 nm, higher = more signal.
Experiment [10] deals with Concanavalin-A (Canavalia ensiformis) (UniProt P02866). Briefly: compounds binding concanavalin A lectin – biochemical, small-molecule microarray, Alexa647 label, 635 nm, artefact control for SMM control protein annotation, primary screen (AID 1127).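 Further: z combines 667 nm emission intensity with signal-to-noise across three replicate slides.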 The note with it: ConA-A647 binding fluorescence, higher = more signal.
Sequence of Concanavalin-A (Canavalia ensiformis) (P02866 whole entry, looked up): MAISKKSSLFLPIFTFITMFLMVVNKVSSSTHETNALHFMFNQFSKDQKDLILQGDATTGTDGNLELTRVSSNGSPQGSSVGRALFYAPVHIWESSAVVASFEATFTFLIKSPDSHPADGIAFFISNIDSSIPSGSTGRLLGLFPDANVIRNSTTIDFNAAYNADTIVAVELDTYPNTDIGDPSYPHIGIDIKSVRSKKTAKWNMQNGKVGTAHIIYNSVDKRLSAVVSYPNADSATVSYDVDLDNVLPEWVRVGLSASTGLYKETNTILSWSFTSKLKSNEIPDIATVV
A short description of experiment [11]: compounds binding Alexa647 anti-His antibody – biochemical, small-molecule microarray, 635 nm fluorescence, artefact control for SMM control protein annotation, primary screen (AID 1128).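 Further: score merges feature fluorescence with signal-to-noise for each printed compound spot.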 The note with it: higher = more signal.
The subject of experiment [12] is Human papillomavirus type 1a E7 protein (residues 1-88). Briefly: HPV1a E7 small-molecule binders, primary screen, biochemical, small-molecule microarray, residues 1-88, 635 nm (AID 1129). To be noted: small-molecule microarray binding, fluorescence 635 nm; higher = more signal.
Experiment [13] concerns the target Focal adhesion kinase 1 (Homo sapiens) (UniProt Q05397). Nature of the experiment: PTK2 protein binding on printed compound slides – biochemical, small-molecule microarray, 635/667 nm fluorescence, BSA, DTT, primary screen (AID 1130).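 Further: composite of spot emission at 667 nm and signal to noise over triplicate slides.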 The note with it: 635 nm fluorescence, higher = more signal.
Experiment [14] has as its system Fibrinogen (Alexa647-labelled). Nature of the experiment: Alexa647-fibrinogen binding to printed small molecules – biochemical, small-molecule microarray, 635/667 nm fluorescence, artefact control for SMM control-protein annotation, profiling panel (AID 1131).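 Further: z-score merges 667 nm fluorescence with per-spot signal-to-noise over triplicate slides.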 The note with it: fibrinogen-A647 binding fluorescence, higher = more signal.
Experiment [15] addresses Follistatin (Homo sapiens) (UniProt P19883). Briefly: FST protein binding to printed compounds – biochemical, small-molecule microarray, 635/667 nm fluorescence, primary screen (AID 1132). The note with it: 635 nm fluorescence, higher = more signal.
The target of experiment [16] is Fibroblast growth factor 2 (Homo sapiens) (UniProt P09038). Nature of the experiment: basic fibroblast growth factor binding to printed compounds – biochemical, small-molecule microarray, 635/667 nm fluorescence, primary screen (AID 1133). To be noted: FGF2, fluorescence 635/667, higher = more signal.
Sequence of Fibroblast growth factor 2 (Homo sapiens) (P09038 whole entry, looked up): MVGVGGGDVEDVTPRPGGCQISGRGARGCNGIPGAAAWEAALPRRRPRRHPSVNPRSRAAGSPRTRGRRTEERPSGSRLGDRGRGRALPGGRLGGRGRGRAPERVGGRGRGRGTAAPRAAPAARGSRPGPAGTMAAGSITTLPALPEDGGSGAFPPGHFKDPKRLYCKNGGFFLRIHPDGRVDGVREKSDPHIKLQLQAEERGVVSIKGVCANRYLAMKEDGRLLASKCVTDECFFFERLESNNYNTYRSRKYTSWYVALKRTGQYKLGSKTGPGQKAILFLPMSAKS
Experiment [17] can be described thus: JC-1 mitochondrial potential readout, lung cancer cells – cell-based, A549, JC-1 fluorescence, basal, 24 h, 100 nL, profiling panel (AID 1138).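 Further: A549 lung adenocarcinoma cells under basal conditions with no added stimulus; test concentration not given here.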 To be noted: higher = more signal.
Experiment [18] relates to Lefty1. Briefly: Lefty1 protein binding to printed compounds – biochemical, small-molecule microarray, 635/667 nm fluorescence, primary screen (AID 1139). To be noted: fluorescence 635/667, higher = more signal.
Experiment [19] deals with wheat germ agglutinin (Triticum aestivum), Alexa647-labelled. Briefly: Alexa647-WGA lectin binding to printed small molecules – biochemical, small-molecule microarray, 635/667 nm fluorescence, artefact control for SMM control-protein annotation, profiling panel (AID 1140).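 Further: score merges 667 nm feature emission with signal to noise over triplicate slides.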 To be noted: WGA-A647 binding, 635 nm fluorescence, higher = more signal.
For experiment [20], the target named is Luciferin 4-monooxygenase (Photinus pyralis) (UniProt P08659). Nature of the experiment: inhibition of purified Photinus pyralis luciferase – biochemical, luminescence, purified enzyme, 2006 set, primary screen (AID 1141).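 Further: cell-free assay with purified firefly luciferase at 100 ng per well in PBS; test concentration not given here.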 The note with it: purified firefly luciferase, SteadyGlo luminescence, 30 min; higher = more signal, called active from +8 up or from −8 down.
Sequence of Luciferin 4-monooxygenase (Photinus pyralis) (P08659 whole entry, looked up): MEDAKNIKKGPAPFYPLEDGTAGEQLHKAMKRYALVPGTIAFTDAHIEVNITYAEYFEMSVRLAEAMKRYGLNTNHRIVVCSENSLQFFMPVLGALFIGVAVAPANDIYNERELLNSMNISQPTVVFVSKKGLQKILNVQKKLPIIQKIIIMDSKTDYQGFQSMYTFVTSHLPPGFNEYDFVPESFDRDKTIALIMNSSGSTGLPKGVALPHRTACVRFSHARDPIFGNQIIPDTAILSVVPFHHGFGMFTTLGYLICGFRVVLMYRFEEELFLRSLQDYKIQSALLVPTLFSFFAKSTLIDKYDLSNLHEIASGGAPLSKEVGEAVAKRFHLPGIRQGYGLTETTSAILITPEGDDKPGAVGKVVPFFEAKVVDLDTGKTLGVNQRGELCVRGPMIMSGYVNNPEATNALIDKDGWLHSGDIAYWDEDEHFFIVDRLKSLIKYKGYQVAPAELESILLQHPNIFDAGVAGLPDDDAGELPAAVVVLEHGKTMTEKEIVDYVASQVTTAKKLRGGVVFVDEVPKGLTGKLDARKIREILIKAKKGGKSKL

The source made the active and inactive calls.

Sequence of Albumin (Bos taurus) (P02769 whole entry, looked up): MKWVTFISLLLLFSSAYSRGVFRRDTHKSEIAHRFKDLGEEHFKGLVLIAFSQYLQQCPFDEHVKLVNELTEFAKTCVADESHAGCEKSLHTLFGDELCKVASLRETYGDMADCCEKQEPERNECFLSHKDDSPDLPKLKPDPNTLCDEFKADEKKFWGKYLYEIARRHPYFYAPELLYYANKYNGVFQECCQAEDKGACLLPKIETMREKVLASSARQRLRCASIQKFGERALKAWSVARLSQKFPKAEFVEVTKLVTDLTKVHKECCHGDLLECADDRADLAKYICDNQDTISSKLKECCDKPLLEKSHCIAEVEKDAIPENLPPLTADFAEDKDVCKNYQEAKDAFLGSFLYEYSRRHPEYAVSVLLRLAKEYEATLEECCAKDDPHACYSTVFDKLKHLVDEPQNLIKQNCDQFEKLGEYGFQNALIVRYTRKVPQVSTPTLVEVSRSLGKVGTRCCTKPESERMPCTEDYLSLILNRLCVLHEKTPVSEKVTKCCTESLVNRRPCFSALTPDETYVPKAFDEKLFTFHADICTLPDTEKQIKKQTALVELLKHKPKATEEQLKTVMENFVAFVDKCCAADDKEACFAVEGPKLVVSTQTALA
Sequence of Follistatin (Homo sapiens) (P19883 whole entry, looked up): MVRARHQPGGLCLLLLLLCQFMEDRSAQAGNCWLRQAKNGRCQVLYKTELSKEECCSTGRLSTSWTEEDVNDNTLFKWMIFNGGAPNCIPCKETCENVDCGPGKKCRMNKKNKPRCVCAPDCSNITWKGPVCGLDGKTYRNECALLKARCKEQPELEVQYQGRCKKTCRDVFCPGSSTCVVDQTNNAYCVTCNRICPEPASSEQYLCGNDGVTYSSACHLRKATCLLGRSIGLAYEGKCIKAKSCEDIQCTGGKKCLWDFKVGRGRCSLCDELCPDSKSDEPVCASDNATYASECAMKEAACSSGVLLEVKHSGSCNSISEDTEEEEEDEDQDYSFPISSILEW
Sequence of Focal adhesion kinase 1 (Homo sapiens) (Q05397 whole entry, looked up): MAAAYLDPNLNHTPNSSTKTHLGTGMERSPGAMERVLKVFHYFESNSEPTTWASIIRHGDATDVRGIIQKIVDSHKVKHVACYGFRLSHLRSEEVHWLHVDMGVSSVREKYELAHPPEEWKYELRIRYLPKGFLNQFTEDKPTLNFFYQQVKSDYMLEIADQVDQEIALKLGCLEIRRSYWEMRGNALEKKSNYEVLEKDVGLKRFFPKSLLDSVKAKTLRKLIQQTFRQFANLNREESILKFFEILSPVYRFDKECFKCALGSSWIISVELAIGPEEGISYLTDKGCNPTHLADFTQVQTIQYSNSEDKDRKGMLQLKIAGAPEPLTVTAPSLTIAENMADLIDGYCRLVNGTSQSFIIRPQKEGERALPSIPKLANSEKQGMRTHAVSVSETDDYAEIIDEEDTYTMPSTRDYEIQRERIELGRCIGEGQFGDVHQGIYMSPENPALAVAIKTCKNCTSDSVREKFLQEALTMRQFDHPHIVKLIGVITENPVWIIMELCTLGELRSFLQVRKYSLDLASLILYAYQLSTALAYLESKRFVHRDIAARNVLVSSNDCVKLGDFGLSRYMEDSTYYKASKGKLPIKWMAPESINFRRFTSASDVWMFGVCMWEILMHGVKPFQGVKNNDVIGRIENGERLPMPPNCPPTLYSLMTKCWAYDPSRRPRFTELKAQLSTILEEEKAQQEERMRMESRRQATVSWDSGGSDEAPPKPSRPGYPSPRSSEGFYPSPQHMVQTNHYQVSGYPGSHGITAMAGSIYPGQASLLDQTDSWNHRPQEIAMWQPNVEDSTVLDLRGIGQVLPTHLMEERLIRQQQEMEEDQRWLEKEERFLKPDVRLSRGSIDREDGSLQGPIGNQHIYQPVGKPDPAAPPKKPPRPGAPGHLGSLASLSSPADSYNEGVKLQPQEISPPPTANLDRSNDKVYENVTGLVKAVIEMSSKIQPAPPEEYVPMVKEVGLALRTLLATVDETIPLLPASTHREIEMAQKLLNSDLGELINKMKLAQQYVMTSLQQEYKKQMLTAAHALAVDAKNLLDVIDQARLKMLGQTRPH

Take `C=CCNC(=O)[C@H]1[C@@H]2C(=O)O[C@@H](c3ccccc3)[C@@H](c3ccccc3)N2[C@@H](c2ccc(OCCO)cc2)[C@]12C(=O)N(C(=O)OCCOC)c1ccc(C#CCNC(N)=O)cc12`: the composite z-score in [1] is 0.452; in [3], 0.0927; in [4] it was -0.0132; in experiment [5] it was 0.396; in [6], 1.73; in experiment [7] it was 0.812. For the same molecule, the composite z-score in experiment [8] worked out at 1.22; in [9], 0.742; in experiment [10] it was 1.11; in [11], 1.9; in experiment [12], 1.15; in [13], 0.621. Besides, the composite z-score in experiment [14] is 0.811; in experiment [15] it was 1.37; in experiment [16] it was 1.71; in experiment [18], 0.707; in [19], 0.929. Also, in experiment [2], the composite Z-score was -0.0518 (inactive). Moreover, the figures for the z-score in [17] and in [20] were -0.0216 and -0.0331 (inactive), respectively.

As to `COc1ccc([Si](C)(C)[C@H]2[C@H](CC(=O)N(CCO)Cc3ccccc3)O[C@@]3(C(=O)N(Cc4ccc(N5C(=O)c6cccc7cccc5c67)cc4)c4ccccc43)[C@@H]2C)cc1`, the composite z-score in experiment [1] was 0.0079; in experiment [3] it was 0.376; in experiment [4], -0.0928; in [5], 0.593; in [6], 1.52; in experiment [7], 0.801. Also, the composite z-score came to 0.747 in [8]; 0.71 in experiment [9]; 1.16 in experiment [10]; 0.53 in experiment [11]; 0.714 in experiment [12]; 0.0253 in [13]. The composite z-score in experiment [14] is 0.624; in experiment [15] it was 1.17; in experiment [16], 1.06; in experiment [18], 1.2; in experiment [19] it was 0.59. The composite Z-score in [2] is 0.0959 (inactive). The results for the z-score in experiment [17] and in experiment [20] were -0.701 and -0.354 (inactive), respectively.

As for `[N-]=[N+]=NCc1ccccc1C[C@@]1(C(N)=O)N=C(c2ccc(OCCCO)cc2)O[C@@H]1c1ccccc1N=[N+]=[N-]`, the composite z-score in [1] came to 0.873; in experiment [3], 0.0065; in [4], 0.0368; in experiment [5], 0.63; in experiment [6], 2.8; in experiment [7] it was 0.197. In addition, the composite z-score is 0.816 in experiment [8]; 0.0247 in experiment [9]; 1.12 in experiment [10]; 1.16 in experiment [11]; 1.24 in experiment [12]; 0.0254 in [13]. Further, the composite z-score in [14] is 0.991; in experiment [15], 0.102; in experiment [16], -0.131; in [18], -0.804; in experiment [19], 0.68. Besides, the composite Z-score in experiment [2] is -0.254 (inactive). Further, the z-score in [17] is 0.306; in experiment [20] it was -5.46 (inactive).

Regarding `CC(C)C[C@H]1NC(=O)CNC(=O)[C@@]23C(=O)N[C@@H](Cc4ccccc4)C2[C@H](C)[C@@]2(C)O[C@H]2C3/C=C/C/C=C\CNC1=O` (stereo not given in full), the composite z-score in [1] is 0.591; in experiment [3] it was -0.0984; in experiment [4], -0.133; in [5], 0.392; in experiment [6], 0.677; in experiment [7] it was 0.248. The composite z-score in experiment [8] was 0.258; in [9], 0.599; in experiment [10] it was 0.0947; in experiment [11], 0.0845; in [12] it was 0.0956; in experiment [13] it was -0.419. Further, the composite z-score was -0.304 in experiment [14]; 0.67 in experiment [15]; 0.0369 in experiment [16]; 0.438 in experiment [18]; 0.813 in experiment [19]. In experiment [2], the composite Z-score was -0.0443 (inactive). The z-score in [17] is -0.0605; in experiment [20] it was 0.151 (inactive).
